The nature of experiment [1]: stimulators of insulin release from INS-1E, primary screen, cell-based, 5 mM glucose, NPC library (AID 1117329;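 active = compound raises insulin release from rat beta cells at 5 mM glucose, no numeric limit stated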). The conditions noted are these: rat INS-1E insulin secretion, at 10 µM, stronger effect = higher value.
A short description of experiment [2]: growth inhibition of GSK3B-pretreated HCT116 cells – cell-based, CellTiter-Glo, 0.2 to 20 µM (AID 1117336;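 active = compounds lowering colon cancer cell viability after pretreatment blocking the GSK3B kinase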). The conditions noted are these: HCT116 viability after GSK3B inhibitor, at 20 µM, stronger effect = higher value. (In general: In ATP-based viability assays light output follows the ATP content of the culture.)
Experiment [3] is described as follows: inhibition of endothelial tube formation, primary screen, imaging, VEGF stimulated, CD31 staining, tube area, NPC library (AID 1117340;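 active = compound that reduces growth-factor-driven endothelial tube area in a mixed cell culture, no cutoff stated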). The conditions noted are these: VEGF-stimulated ADSC/ECFC co-culture, at 10 µM, stronger effect = higher value.
The nature of experiment [4]: glucagon-like peptide 1 release enhancers, primary assay, NCI-H716 cell line, NPC library (AID 1117341;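 active = compound raises GLP1 secretion from the human gut endocrine cells, with no numeric limit stated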). The note with it: NCI-H716 cells, at 10 µM, stronger effect = higher value.
Experiment [5] can be described thus: HCT116 colon cancer cell growth inhibition, primary screen, CellTiter-Glo luminescence, NPC library (AID 1117342). The conditions noted are these: at 20 µM (top of the series).
Experiment [6] is described as follows: CellTiter-Glo luminescent readout of SW480 viability loss, NPC library primary (AID 1117343;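 active = compounds that lower viability of the colon cancer cells in the luminescence readout, with no numeric limit stated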). The conditions noted are these: CellTiter-Glo luminescence; at 20 µM (top of the series).
Experiment [7] in a line: decreased DLD-1 cellular survival, CellTiter-Glo luminescent readout, NPC compound collection, primary HTS (AID 1117346;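 active = compounds that lower survival of DLD-1 colon cancer cells in the luminescence readout, no cutoff given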). The conditions noted are these: DLD-1 viability, CellTiter-Glo luminescence; at 20 µM (top of the series).
The target of experiment [8] is 6-phosphogluconate dehydrogenase, decarboxylating (Homo sapiens) (UniProt P52209). The experiment is described as follows: 6PGD enzyme inhibitors, primary screen, biochemical, human, recombinant enzyme, NADPH absorbance (AID 1159550;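 active = at least 20% inhibition of 6-phosphogluconate dehydrogenase activity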). The note with it: recombinant 6PGD, NADPH absorbance 341 nm; at 10 µM; stronger effect = higher value.
6-phosphogluconate dehydrogenase, decarboxylating (Homo sapiens), sequence (P52209 whole entry, looked up): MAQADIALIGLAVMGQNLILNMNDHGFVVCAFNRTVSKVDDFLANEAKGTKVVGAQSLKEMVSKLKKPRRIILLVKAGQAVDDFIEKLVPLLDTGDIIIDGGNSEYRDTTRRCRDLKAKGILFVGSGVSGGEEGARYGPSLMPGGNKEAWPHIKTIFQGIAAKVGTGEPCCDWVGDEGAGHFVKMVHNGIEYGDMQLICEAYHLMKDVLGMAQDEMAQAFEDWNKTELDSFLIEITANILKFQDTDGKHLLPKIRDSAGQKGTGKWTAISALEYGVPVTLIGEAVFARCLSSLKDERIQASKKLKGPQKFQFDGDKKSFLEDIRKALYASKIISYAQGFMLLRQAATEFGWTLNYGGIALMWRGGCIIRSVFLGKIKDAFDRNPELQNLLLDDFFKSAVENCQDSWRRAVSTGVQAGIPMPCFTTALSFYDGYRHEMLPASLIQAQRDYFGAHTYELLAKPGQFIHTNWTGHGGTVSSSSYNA
A short description of experiment [9]: differential killing of epithelial or mesenchymal cells, primary screen, imaging, PC-3E GFP, TEM4-18 mCherry, co-culture (AID 1345086;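 active = compounds killing one labelled cell type while sparing the other, by normalised counts and ratio limits, not self-fluorescent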;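 for all read-outs here: cells exposed to compound for 72 h before imaging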;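 for red/green cell ratio (normalised): normalised mesenchymal count divided by normalised epithelial count so high means epithelial killing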). The conditions noted are these: imaging cell counts, at 1 µM; for red/green cell ratio (normalised): actives lie on both sides, counts scaled to control wells, 1 = unselective.
In experiment [10] the test system is Aerobactin synthetase IucA (Klebsiella pneumoniae). Description: IucA aerobactin synthetase inhibitors, biochemical, Tocris library, absorbance (AID 1345561; call rule not given here;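 note: 100% = enzyme without compound and 0% = no enzyme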). The conditions noted are these: purified IucA enzyme assay, absorbance (OD) read-out; stronger effect = lower value;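 tested at 8 µM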.
Experiment [11] can be described thus: growth inhibition of DIPG glioma cells, dose response, cell-based, SU-DIPG-XIII, MIPE4.0, CellTiter-Glo, qHTS (AID 1347061; cut-off not given, nearly all actives have AC50 up to about 37 µM;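 note: cells exposed to compound for 48 hours before readout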). The conditions noted are these: SU-DIPG-XIII viability, CellTiter-Glo ATP luminescence.
[12] abbreviates: measured here: epithelial PC-3E GFP cell survival.
Setting [13] is: measured here: mesenchymal TEM4-18 mCherry cell survival.

Inconclusive results are not listed. Calls of active or inactive are those of the source.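 Rule for the calls, unless noted: active = compounds that lower survival of HCT116 colon cancer cells in the luminescence readout, no numeric limit stated; inactive = the rest.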

By inhibition is commonly meant the drop in the measured response relative to a control, in per cent. With `CC(C)(C)CC(C)(C)c1ccc(O)c(Cc2ccc(Cl)cc2Cl)c1`, in experiment [1], the insulin secretion stimulation is 4.4% (active). Besides, the viability decrease in experiment [2] was 99.3% (active). Also, the tube area decrease in experiment [3] was 108% (active). Further, in experiment [4], the GLP1 secretion stimulation is 117% (active). In experiment [5], the inhibition of viability is 100% (active). Moreover, the viability decrease (inhibition) in experiment [6] was 120% (active); in experiment [7], 102% (active). In addition, in experiment [8], the inhibition was -15.2% (inactive). In experiment [9], the red/green cell ratio (normalised) was 0.81 (inactive). Moreover, the normalised cell number in experiment [9] (setting [12]) was 1.02; in [9] (setting [13]) it was 0.82.
The remaining activity is the signal under treatment as a percentage of the control signal. With `Fc1ccc(C(c2ccc(F)cc2)N2CCN(C/C=C/c3ccccc3)CC2)cc1`, in experiment [1], the insulin secretion stimulation is 2.65% (inactive). In addition, in [2], the viability decrease is 108% (active). For the same compound, the tube area decrease in experiment [3] is 21.4% (inactive). Besides, in experiment [4], the GLP1 secretion stimulation is 0.7% (inactive). The inhibition of viability in [5] was 107% (active). In addition, the figures for the viability decrease (inhibition) in [6] and in [7] were 125% (active) and 99.7% (active), respectively. Besides, in experiment [8], the inhibition is 16.5% (inactive). Moreover, the red/green cell ratio (normalised) in experiment [9] is 1.11 (inactive). Besides, the normalised cell number came to 0.86 in experiment [9] (setting [12]) and 0.95 in experiment [9] (setting [13]). Besides, the remaining activity in [10] was 105% (inactive). In addition, in experiment [11], the result was inactive.
Consider `COC(=O)N/N=C/c1c[n+]([O-])c2ccccc2[n+]1[O-]`, for which the insulin secretion stimulation in experiment [1] was 1.9% (inactive). In addition, the viability decrease in [2] was 18.7% (inactive). Moreover, the tube area decrease in experiment [3] is 22.2% (inactive). Also, the GLP1 secretion stimulation in experiment [4] was 5.7% (inactive). In experiment [5], the inhibition of viability was -3% (inactive). Further, the viability decrease (inhibition) in [6] was -10.2% (inactive); in experiment [7] it was -4.9% (inactive). The inhibition in experiment [8] is 11.2% (inactive). In addition, in experiment [9], the red/green cell ratio (normalised) is 0.65 (inactive). The normalised cell number was 1.24 in experiment [9] (setting [12]) and 0.81 in experiment [9] (setting [13]).
On to `C=CCc1ccccc1OCC(O)CNC(C)C` (stereo not drawn), for which the insulin secretion stimulation in experiment [1] was 2.2% (inactive). Besides, the viability decrease in experiment [2] is -6.8% (inactive). Moreover, in [3], the tube area decrease is -1.1% (inactive). The GLP1 secretion stimulation in experiment [4] is 1.4% (inactive). Moreover, the inhibition of viability in [5] is 34.3% (inactive). The viability decrease (inhibition) in experiment [6] was 27.3% (inactive); in experiment [7], 12% (inactive). In experiment [8], the inhibition is -12.3% (inactive). Moreover, the red/green cell ratio (normalised) in [9] was 1 (inactive). The normalised cell number in experiment [9] (setting [12]) and in experiment [9] (setting [13]) was 1.2 throughout.
Take `CN1CCC[C@@H]1CCO[C@](C)(c1ccccc1)c1ccc(Cl)cc1`: the insulin secretion stimulation in [1] was 1.3% (inactive). The viability decrease in [2] was 25.3% (inactive). In experiment [3], the tube area decrease is 55% (active). Also, the GLP1 secretion stimulation in experiment [4] was 10.3% (inactive). Further, the inhibition of viability in experiment [5] was 78.8% (active). Besides, the viability decrease (inhibition) in experiment [6] was 113% (active); in experiment [7], 86.8% (active). Besides, the inhibition in experiment [8] was 12.4% (inactive). Moreover, in experiment [9], the red/green cell ratio (normalised) is 1.23 (inactive). In addition, the results for the normalised cell number in [9] (setting [12]) and in [9] (setting [13]) were 1.06 and 1.3, respectively. Further, in [10], the remaining activity was 109% (inactive). Also, the call in experiment [11] was inactive.
`COc1ccc(CN(CCN(C)C)c2ccccn2)cc1`: the insulin secretion stimulation in [1] is 68.9% (active). Also, the viability decrease in experiment [2] was 3.3% (inactive). Moreover, in experiment [3], the tube area decrease was 14.4% (inactive). Further, the GLP1 secretion stimulation in [4] was 1.2% (inactive). Further, the inhibition of viability in [5] is -7.7% (inactive). The viability decrease (inhibition) is 22.5% (inactive) in experiment [6] and -34.8% (inactive) in [7]. The inhibition in experiment [8] was 4.83% (inactive). The red/green cell ratio (normalised) in [9] is 1.1 (inactive). Besides, the normalised cell number in [9] (setting [12]) was 1.02; in [9] (setting [13]) it was 1.12. Also, in [10], the remaining activity is 118% (inactive).
In the case of `c1ccc(CN(CC2=NCCN2)c2ccccc2)cc1`, the insulin secretion stimulation in [1] was 11.3% (inactive). The viability decrease in experiment [2] is -68.5% (inactive). Also, in experiment [3], the tube area decrease was 23.2% (inactive). Moreover, the GLP1 secretion stimulation in experiment [4] was -1.9% (inactive). Further, in experiment [5], the inhibition of viability is 15.7% (inactive). Also, the viability decrease (inhibition) was 22% (inactive) in [6] and 0.7% (inactive) in experiment [7]. For the same compound, the inhibition in experiment [8] is -4.52% (inactive). The red/green cell ratio (normalised) in experiment [9] is 1.08 (inactive). The normalised cell number in experiment [9] (setting [12]) stood at 1.24; in experiment [9] (setting [13]) it was 1.34. The remaining activity in experiment [10] is 98.2% (inactive).
